# Key:
# Test in all cases: DAPPL (digital affinity profiling via proximity ligation, sequencing); 10 mM Tris-HCl pH 7.5, 50 mM NaCl, 1 mM DTT, 4% glycerol, room temperature, 30 min; GST-TFs on glutathione beads, 16-mer random dsDNA library, 0.1% formaldehyde crosslink after washing; high values mean tight binding
# FEV = molecular target: T1, FEV (Homo sapiens, UniProt Q99581 1-238); details: protein: recombinant; tags: N-terminal GST; dsDNA, one strand shown
# T1 sequence: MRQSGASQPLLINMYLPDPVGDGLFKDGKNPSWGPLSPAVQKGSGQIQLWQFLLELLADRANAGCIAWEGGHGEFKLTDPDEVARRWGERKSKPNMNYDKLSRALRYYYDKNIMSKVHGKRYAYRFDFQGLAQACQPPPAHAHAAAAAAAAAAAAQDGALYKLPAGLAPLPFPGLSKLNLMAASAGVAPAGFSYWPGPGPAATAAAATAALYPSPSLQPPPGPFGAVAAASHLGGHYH
# Procedure, shortened: (§1)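 Pools of DNA-barcoded human transcription factors, expressed in yeast as GST fusions on glutathione beads and combined with a tag-only sample, were incubated with 200 nmole of a 16-mer random double-stranded DNA library. Incubation took 30 min at room temperature in Tris/NaCl/DTT/glycerol buffer and was followed by washing, 0.1% formaldehyde crosslinking, proximity ligation (BsaI/T4 ligase, 1 h, 37 °C), PCR amplification and sequencing on an Illumina NextSeq500. Binding signal is the ratio of a hexamer's read frequency for a factor to its frequency for the tag-only sample.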
# ETV5 = ETV5 (Homo sapiens, UniProt P41161 1-510); details: protein: recombinant; tags: N-terminal GST; dsDNA, one strand shown
# Chain of ETV5 (P41161 whole entry): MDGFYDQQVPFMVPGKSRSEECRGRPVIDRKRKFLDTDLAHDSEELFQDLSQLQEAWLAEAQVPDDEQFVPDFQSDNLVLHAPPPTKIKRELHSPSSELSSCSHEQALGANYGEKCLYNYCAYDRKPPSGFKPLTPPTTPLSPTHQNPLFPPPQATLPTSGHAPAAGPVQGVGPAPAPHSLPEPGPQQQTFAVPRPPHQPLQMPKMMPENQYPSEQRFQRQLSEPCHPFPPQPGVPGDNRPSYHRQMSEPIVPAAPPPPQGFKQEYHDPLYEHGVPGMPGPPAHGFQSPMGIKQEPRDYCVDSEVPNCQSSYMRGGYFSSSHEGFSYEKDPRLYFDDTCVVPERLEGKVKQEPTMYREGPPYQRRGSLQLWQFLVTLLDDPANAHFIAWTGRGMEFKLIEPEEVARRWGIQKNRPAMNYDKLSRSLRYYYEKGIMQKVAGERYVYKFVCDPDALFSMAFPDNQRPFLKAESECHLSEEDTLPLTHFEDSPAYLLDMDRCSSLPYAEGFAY
# Procedure, shortened: as §1
# HSF1 = HSF1 (Homo sapiens, UniProt Q00613 1-529); details: protein: recombinant; tags: N-terminal GST; chain copies: 3; dsDNA, one strand shown
# Chain of HSF1 (Q00613 whole entry): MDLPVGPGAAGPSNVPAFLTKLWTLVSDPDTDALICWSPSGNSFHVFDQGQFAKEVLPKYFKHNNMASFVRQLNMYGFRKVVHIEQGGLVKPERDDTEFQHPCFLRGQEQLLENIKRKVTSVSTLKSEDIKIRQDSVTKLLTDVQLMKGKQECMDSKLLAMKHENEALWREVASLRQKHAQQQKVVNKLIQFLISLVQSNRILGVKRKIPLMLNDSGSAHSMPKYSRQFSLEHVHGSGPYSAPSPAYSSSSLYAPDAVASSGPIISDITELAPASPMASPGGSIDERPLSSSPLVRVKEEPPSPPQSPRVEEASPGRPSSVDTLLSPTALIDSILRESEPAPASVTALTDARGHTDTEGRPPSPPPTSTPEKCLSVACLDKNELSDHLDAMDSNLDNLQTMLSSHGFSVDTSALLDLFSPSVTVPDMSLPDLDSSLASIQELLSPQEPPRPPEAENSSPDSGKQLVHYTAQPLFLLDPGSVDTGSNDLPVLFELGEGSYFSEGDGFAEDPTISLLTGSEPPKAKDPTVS
# Procedure, shortened: as §1
# SPIC = molecular target: T2, SPIC (Homo sapiens, UniProt Q8N5J4 1-248); details: protein: recombinant; tags: N-terminal GST; dsDNA, one strand shown
# T2 sequence: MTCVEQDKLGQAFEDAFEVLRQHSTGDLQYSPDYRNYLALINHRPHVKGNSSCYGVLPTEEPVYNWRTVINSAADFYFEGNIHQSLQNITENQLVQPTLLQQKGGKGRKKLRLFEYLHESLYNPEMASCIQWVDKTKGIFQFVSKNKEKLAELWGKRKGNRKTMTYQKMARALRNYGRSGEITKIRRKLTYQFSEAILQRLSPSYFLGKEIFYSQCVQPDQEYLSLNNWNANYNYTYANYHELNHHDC
# Procedure, shortened: as §1
# ELF4 = ELF4 (Homo sapiens, UniProt Q99607 1-663); details: protein: recombinant; tags: N-terminal GST; dsDNA, one strand shown
# Chain of ELF4 (Q99607 whole entry): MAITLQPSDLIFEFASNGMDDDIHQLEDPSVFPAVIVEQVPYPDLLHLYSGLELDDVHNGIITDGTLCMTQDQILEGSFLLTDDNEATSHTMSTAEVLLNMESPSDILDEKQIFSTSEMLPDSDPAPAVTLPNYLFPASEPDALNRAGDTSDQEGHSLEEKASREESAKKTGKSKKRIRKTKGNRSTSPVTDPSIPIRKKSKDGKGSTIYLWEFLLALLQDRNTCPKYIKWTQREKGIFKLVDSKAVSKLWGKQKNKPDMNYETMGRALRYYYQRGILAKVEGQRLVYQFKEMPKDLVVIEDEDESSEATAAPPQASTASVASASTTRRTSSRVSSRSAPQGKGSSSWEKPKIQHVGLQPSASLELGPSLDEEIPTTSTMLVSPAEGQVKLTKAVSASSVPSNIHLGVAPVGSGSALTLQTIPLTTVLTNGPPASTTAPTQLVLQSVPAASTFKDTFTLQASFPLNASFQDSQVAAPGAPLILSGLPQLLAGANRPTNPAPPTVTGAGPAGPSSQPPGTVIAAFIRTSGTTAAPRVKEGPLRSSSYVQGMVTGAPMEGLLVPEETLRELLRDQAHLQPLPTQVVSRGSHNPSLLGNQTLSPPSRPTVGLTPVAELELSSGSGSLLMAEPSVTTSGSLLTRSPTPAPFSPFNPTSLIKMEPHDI
# Procedure, shortened: as §1
# ELK4 = molecular target: T3, ELK4 (Homo sapiens, UniProt P28324-2 1-405); details: protein: recombinant; tags: N-terminal GST; dsDNA, one strand shown
# T3 sequence: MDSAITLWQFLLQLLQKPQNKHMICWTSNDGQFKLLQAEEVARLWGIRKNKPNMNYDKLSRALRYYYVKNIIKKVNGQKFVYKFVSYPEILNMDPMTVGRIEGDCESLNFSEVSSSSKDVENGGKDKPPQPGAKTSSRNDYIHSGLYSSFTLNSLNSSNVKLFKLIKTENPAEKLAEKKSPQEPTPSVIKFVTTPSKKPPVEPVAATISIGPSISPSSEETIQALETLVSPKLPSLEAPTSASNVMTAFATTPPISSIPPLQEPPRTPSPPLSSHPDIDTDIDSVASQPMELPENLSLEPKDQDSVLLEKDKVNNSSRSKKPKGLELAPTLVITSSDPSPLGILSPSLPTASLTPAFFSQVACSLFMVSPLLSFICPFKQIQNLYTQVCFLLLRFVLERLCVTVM
# Procedure, shortened: as §1
# ETV2 = molecular target: T4, ETV2 (Homo sapiens, UniProt O00321 1-342); details: protein: recombinant; tags: N-terminal GST; dsDNA, one strand shown
# T4 sequence: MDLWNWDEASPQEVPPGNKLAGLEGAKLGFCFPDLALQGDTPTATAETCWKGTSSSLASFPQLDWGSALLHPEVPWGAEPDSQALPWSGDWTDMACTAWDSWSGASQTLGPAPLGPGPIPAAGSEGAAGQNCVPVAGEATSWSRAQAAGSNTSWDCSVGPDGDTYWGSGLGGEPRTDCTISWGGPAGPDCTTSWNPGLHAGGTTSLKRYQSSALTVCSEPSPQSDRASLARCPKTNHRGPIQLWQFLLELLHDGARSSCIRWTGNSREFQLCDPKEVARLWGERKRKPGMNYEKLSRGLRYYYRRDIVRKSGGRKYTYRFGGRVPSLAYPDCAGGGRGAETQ
# Procedure, shortened: as §1
# ELF3 = molecular target: T5, ELF3 (Homo sapiens, UniProt P78545 1-371); details: protein: recombinant; tags: N-terminal GST; dsDNA, one strand shown
# T5 sequence: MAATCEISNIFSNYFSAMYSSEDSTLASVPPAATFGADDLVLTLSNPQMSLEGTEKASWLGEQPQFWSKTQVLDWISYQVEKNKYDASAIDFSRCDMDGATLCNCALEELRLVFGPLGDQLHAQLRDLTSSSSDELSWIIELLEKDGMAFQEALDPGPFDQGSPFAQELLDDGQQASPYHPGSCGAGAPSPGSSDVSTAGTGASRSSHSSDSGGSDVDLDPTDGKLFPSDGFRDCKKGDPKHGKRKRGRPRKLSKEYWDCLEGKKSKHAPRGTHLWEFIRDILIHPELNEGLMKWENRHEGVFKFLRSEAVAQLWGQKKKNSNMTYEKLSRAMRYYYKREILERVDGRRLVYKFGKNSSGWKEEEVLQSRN
# Procedure, shortened: as §1
# CRX = CRX (Homo sapiens, UniProt O43186 1-299); details: protein: recombinant; tags: N-terminal GST; dsDNA, one strand shown
# Chain of CRX (O43186 whole entry): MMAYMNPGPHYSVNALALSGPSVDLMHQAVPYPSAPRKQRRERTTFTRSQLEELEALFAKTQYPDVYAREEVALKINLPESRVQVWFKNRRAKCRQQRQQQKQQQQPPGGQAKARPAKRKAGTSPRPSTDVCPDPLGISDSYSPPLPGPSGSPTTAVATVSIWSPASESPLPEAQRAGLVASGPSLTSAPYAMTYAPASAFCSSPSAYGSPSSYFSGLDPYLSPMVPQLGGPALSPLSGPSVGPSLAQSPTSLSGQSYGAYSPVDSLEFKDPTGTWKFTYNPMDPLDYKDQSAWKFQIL
# Procedure, shortened: as §1
# ETV1 = ETV1 (Homo sapiens, UniProt P50549 1-477); details: protein: recombinant; tags: N-terminal GST; dsDNA, one strand shown
# Chain of ETV1 (P50549 whole entry): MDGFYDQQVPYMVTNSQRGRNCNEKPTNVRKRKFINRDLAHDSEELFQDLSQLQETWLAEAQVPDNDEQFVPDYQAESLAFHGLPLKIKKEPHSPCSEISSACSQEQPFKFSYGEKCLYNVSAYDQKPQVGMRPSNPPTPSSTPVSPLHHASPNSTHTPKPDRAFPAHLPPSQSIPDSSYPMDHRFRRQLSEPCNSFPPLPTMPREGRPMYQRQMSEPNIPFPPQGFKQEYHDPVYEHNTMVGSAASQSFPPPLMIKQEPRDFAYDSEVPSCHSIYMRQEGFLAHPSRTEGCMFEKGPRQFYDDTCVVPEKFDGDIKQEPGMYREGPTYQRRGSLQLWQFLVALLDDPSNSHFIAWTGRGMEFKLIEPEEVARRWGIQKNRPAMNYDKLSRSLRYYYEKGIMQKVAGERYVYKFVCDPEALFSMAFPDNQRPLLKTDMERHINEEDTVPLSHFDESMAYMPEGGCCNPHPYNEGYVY
# Procedure, shortened: as §1
sequence,measurement,setting,value
ATAAAC,binding signal,FEV,"1.13 fold enrichment (6-mer frequency, TF over GST control)"
same,binding signal,ETV5,"1.19 fold enrichment (6-mer frequency, TF over GST control)"
same,binding signal,HSF1,"1.27 fold enrichment (6-mer frequency, TF over GST control)"
same,binding signal,SPIC,"1.2 fold enrichment (6-mer frequency, TF over GST control)"
same,binding signal,ELF4,"1.16 fold enrichment (6-mer frequency, TF over GST control)"
same,binding signal,ELK4,"1.13 fold enrichment (6-mer frequency, TF over GST control)"
same,binding signal,ETV2,"1.19 fold enrichment (6-mer frequency, TF over GST control)"
same,binding signal,ELF3,"1.13 fold enrichment (6-mer frequency, TF over GST control)"
same,binding signal,CRX,"1.5 fold enrichment (6-mer frequency, TF over GST control)"
same,binding signal,ETV1,"1.11 fold enrichment (6-mer frequency, TF over GST control)"

# Source: article PMC7862700, “An all-to-all approach to the identification of sequence-specific readers for epigenetic DNA modifications on cytosine”
